Laboratory results published in PubChem BioAssay (Tox21).
Inconclusive results are not listed. The source made the active and inactive calls. Unless noted, calls follow the shape of the dose curve; as a rule, active = well fitted curve in the direction sought with a large enough effect in the repeat runs; inconclusive = weak or mixed curves; inactive = no such curve, though single readings can be large; an effect the other way counts as inactive or inconclusive.

Tests used:
[1] = qHTS assay for small molecule agonists of the p53 signaling pathway (AID 651631; calls by dose curve; also: nearly all actives have a fitted effect of over 15% in size)
How it was run: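 Readout was fluorescence from the LiveBLAzer FRET substrate, applied for 2 h at room temperature after 16 h compound exposure at 37 °C. Cells were the p53RE-bla HCT-116 line, with beta-lactamase driven by p53 response elements.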

[2] = qHTS assay for small molecules that induce genotoxicity in human embryonic kidney cells expressing luciferase-tagged ATAD5 (AID 651632); also: nearly all actives have a fitted effect of over 15% in size
How it was run: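 Test compounds were delivered by pin tool onto HEK293T reporter cells (2,000/well) expressing ATAD5 fused to luciferase. After 16 hr at 37C, 5% CO2, Amplite was added for 30 min at room temperature and luminescence was measured.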

[3] = qHTS assay for small molecule agonists of the p53 signaling pathway - cell viability (AID 651633; calls by dose curve; also: series mostly up to about 83 µM; nearly all actives have a fitted effect of over 30% in size)
How it was run: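 p53RE-bla cells, seeded at 4,000 per well and rested 5 h at 37 C/5% CO2, received compounds in DMSO for 16 h at 37 C. CellTiter-Glo was then added, and luminescence was read after 30 min at room temperature to gauge cytotoxicity.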

[4] = qHTS assay for small molecules that induce genotoxicity in human embryonic kidney cells expressing luciferase-tagged ATAD5 - cell viability (AID 651634; calls by dose curve; also: nearly all actives have a fitted effect of over 25% in size)
How it was run: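 Quantitative high-throughput format. HEK293T cells expressing ATAD5 fused to luciferase were plated at 2,000 cells/well and treated 15.5 hr with compound versus DMSO. Viability was determined by fluorescent live-cell protease substrate, 30 min at 37C.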

[5] = qHTS assay for small molecule disruptors of the mitochondrial membrane potential - cell viability (AID 720634; calls by dose curve; also: nearly all actives have a fitted effect of over 20% in size; also: potency is read from the fitted curve at half-maximal effect)
How it was run: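 Same-well counter-screen: following the MMP dye addition, CellTiter-Glo was added to 1 hr compound-treated HepG2 cells and luminescence read after 30 min at room temperature.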

[6] = qHTS assay for small molecule disruptors of the mitochondrial membrane potential (AID 720635); also: potency is read from the fitted curve at half-maximal effect
How it was run: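 HepG2 cells (2,000/well) attached overnight at 37C, then took compound for 1 hr at 37C, 5% CO2. Mito-MPS dye was added for 30 min; fluorescence was read at 490/535 nm (monomers) and 540/590 nm (aggregates).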

[7] = qHTS assay to test for compound auto fluorescence at 590 nm (red) in HepG2 cells (AID 720674)
How it was run: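 Compound auto-fluorescence is scored relative to Rose Bengal sodium, measured at 540/590 nm in live HepG2 cultures after 1 hr compound contact (37 C, 5% CO2).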

[8] = qHTS assay to test for compound auto fluorescence at 535 nm (green) in HepG2 cells (AID 720675)
[9] = qHTS assay to test for compound auto fluorescence at 460 nm (blue) in HEK293 cells (AID 720678)
How it was run: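 Triamterene serves as the blue fluorophore standard. Compound signal at 405/460 nm is read in HEK293 wells (2,000 cells, 10% dialyzed FBS) after overnight treatment at 37C.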

[10] = qHTS assay to test for compound auto fluorescence at 590 nm (red) in HEK293 cells (AID 720679)
How it was run: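 We plated HEK293 cells in 10% dialyzed FBS medium, let them adhere for 4-5 hr, then added 23 nL compound. Overnight at 37C and 5% CO2 preceded fluorescence measurement at 540/590nm.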

[11] = qHTS assay to test for compound auto fluorescence at 535 nm (green) in HEK293 cells (AID 720680)
[12] = qHTS assay to test for compound auto fluorescence at 535 nm (green) in HEK293 cell free culture (AID 720682)
How it was run: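 Compounds were pin-transferred into cell-free DMEM with 10% FBS, and green fluorescence was read at excitation 485 nm and emission 535 nm. Intensities were expressed as fluorescein-equivalent values.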

[13] = qHTS assay to test for compound auto fluorescence at 590 nm (red) in HEK293 cell free culture (AID 720683)
How it was run: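 Tox21 10K library compounds were pinned into cell-free DMEM with 10% FBS and fluorescence was read at excitation 540 nm. Activity is expressed as Rose Bengal sodium equivalency.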

[14] = qHTS assay to test for compound auto fluorescence at 590 nm (red) in HepG2 cell free culture (AID 720684)
How it was run: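 Ex 540 / Em 590 nm read of compound in cell-free MEM (10% FBS). Rose Bengal sodium reference.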

[15] = qHTS assay to test for compound auto fluorescence at 460 nm (blue) in HepG2 cell free culture (AID 720685)
How it was run: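 Cell-free plates of MEM plus 10% FBS received 23 nL compound or DMSO vehicle; blue-channel (405/460 nm) intensity scored against triamterene as reference fluorophore.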

[16] = qHTS assay to test for compound auto fluorescence at 460 nm (blue) in HepG2 cells (AID 720687)
How it was run: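 Cells (2,000/well in MEM with 10% FBS) attached overnight at 37 C, then were exposed to compound or DMSO for 1 hr at 37 C, 5% CO2. Fluorescence read at Ex/Em 405/460 nm, expressed as triamterene-equivalent signal.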

[17] = biological target: Glucocorticoid receptor (Homo sapiens) (UniProt P04150); assay: qHTS assay to identify small molecule agonists of the glucocorticoid receptor (GR) signaling pathway (AID 720691; active = well fitted activation curve with a large enough effect in the signal ratio in the repeat runs, not every such curve was filed as active; the % refers to the signal ratio)
Sequence of Glucocorticoid receptor (Homo sapiens) (P04150 whole entry, looked up): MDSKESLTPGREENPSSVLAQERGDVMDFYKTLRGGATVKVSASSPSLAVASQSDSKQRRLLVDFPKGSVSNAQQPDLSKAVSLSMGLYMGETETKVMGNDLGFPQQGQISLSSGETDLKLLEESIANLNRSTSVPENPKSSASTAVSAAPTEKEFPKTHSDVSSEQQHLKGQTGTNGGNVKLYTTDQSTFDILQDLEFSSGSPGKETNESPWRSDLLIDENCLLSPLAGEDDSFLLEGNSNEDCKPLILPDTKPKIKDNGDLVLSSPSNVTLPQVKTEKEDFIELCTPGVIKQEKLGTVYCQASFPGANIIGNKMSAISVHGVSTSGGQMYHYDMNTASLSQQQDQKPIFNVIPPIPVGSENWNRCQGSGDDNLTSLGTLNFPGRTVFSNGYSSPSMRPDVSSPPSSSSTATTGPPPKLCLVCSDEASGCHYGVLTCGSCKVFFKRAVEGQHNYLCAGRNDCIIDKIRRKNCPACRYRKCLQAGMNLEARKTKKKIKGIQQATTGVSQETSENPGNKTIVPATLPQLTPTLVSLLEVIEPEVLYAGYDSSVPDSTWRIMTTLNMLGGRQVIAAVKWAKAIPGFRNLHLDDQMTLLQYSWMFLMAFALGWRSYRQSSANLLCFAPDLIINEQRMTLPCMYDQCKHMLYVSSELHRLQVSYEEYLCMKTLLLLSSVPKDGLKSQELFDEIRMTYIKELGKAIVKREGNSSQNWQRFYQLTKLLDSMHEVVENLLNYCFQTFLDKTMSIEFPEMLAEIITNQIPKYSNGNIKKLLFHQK
How it was run: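 A HeLa cervical cancer line expressing GR and a glucocorticoid response element-driven beta-lactamase gene is treated with compounds for 18 h; LiveBLAzer B/G FRET substrate is then applied and fluorescence read.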

[18] = biological target: Glucocorticoid receptor (Homo sapiens) (UniProt P04150); assay: qHTS assay to identify small molecule antagonists of the glucocorticoid receptor (GR) signaling pathway (AID 720692; active = well fitted inhibition curve with a large enough effect in the signal ratio in the repeat runs, not every such curve was filed as active; the % refers to the signal ratio)
How it was run: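 GRE-bla HeLa line, dex-stimulated (5 nM final). Compound exposure 18 h, 37 C. Beta-lactamase FRET read after 2 h RT substrate.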

[19] = qHTS assay to test for compound auto fluorescence at 460 nm (blue) in HEK293 cell free culture (AID 720681)
How it was run: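 Test compounds were pinned into cell-free culture medium (DMEM with 10% FBS) and fluorescence was read directly at Ex/Em 405/460 nm. Signals were expressed as fluorescence equivalents of triamterene, with DMSO vehicle as control.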

[20] = qHTS assay to test for compound auto fluorescence at 535 nm (green) in HepG2 cell free culture (AID 720686)

Measured: Potency

CC1(C)S[C@@H]2[C@H](NC(=O)C(c3ccccc3)S(=O)(=O)O)C(=O)N2[C@H]1C(=O)O (stereo not given in full)
inactive: [1] | [2] | [3] | [4] | [5] | [6] | [7] | [8] | [9] | [10] | [11] | [12] | [13] | [14] | [15] | [16] | [17] | [18]

CC(=O)OCC[N+](C)(C)C
inactive: [1] | [2] | [3] | [4] | [5] | [6] | [7] | [8] | [9] | [10] | [19] | [12] | [13] | [14] | [15] | [20] | [16] | [18]

CC[N+](CC)(CCNC(=O)C(=O)NCC[N+](CC)(CC)Cc1ccccc1Cl)Cc1ccccc1Cl
inactive: [1] | [2] | [3] | [4] | [5] | [6] | [7] | [8] | [9] | [10] | [11] | [12] | [13] | [15] | [16]

NC(=O)c1ccncc1
inactive: [1] | [2] | [3] | [4] | [5] | [6] | [7] | [8] | [9] | [10] | [11] | [19] | [12] | [13] | [14] | [15] | [20] | [16] | [18]

Clc1ccc(Nc2nnc(Cc3ccncc3)c3ccccc23)cc1
inactive: [1] | [2] | [3] | [4] | [7] | [8] | [9] | [10] | [11] | [19] | [12] | [13] | [14] | [15] | [20] | [16] | [17]
active: [5] 18.8 µM | [6] 26.6 µM

CCCCCCCCCI
inactive: [1] | [2] | [3] | [4] | [5] | [6] | [7] | [8] | [9] | [10] | [11] | [19] | [12] | [13] | [14] | [15] | [20] | [16] | [17] | [18]

O=Cc1c2ccccc2c(Cl)c2ccccc12
active: [6] 8.42 µM
inactive: [1] | [2] | [3] | [4] | [5] | [7] | [8] | [9] | [10] | [11] | [19] | [12] | [13] | [14] | [15] | [20] | [16] | [18]

O=C(O)c1ccc(OCCCOc2ccc(C(=O)O)cc2)cc1
inactive: [1] | [2] | [3] | [4] | [5] | [6] | [7] | [8] | [9] | [10] | [11] | [19] | [12] | [13] | [14] | [15] | [16]

CO[C@]1(NC(=O)CSC(F)F)C(=O)N2C(C(=O)O)=C(CSc3nnnn3CCO)CO[C@H]21
inactive: [1] | [2] | [3] | [4] | [5] | [6] | [8] | [9] | [11] | [19] | [12] | [13] | [15] | [16] | [17] | [18]

CC(O)c1ccccc1 (stereo not given)
inactive: [1] | [2] | [3] | [4] | [5] | [7] | [8] | [9] | [11] | [19] | [12] | [13] | [14] | [15] | [20] | [16]

CCCCCCCCCCC(=O)O
inactive: [1] | [2] | [3] | [4] | [5] | [7] | [8] | [9] | [10] | [19] | [12] | [13] | [14] | [15] | [20] | [16] | [17]

C=C(C)[C@@H]1CCC2=CCC[C@@H](C)[C@]2(C)C1
inactive: [1] | [2] | [3] | [4] | [5] | [7] | [8] | [9] | [10] | [11] | [19] | [12] | [13] | [14] | [15] | [16] | [17]

N#[N+]c1ccc2c(S(=O)(=O)[O-])cccc2c1O
inactive: [1] | [2] | [3] | [4] | [5] | [7] | [8] | [9] | [10] | [11] | [19] | [12] | [13] | [14] | [15] | [20] | [16]

CC1CC(C)C(=O)C1=O (stereo not given)
inactive: [1] | [2] | [3] | [4] | [5] | [6] | [7] | [8] | [10] | [11] | [19] | [12] | [13] | [14] | [15] | [20] | [16] | [17] | [18]

CCOC(=O)[C@H](CCc1ccccc1)N[C@@H](C)C(=O)N(CC(=O)O)C1Cc2ccccc2C1
inactive: [1] | [2] | [3] | [4] | [5] | [6] | [8] | [9] | [10] | [11] | [19] | [12] | [13] | [15] | [20] | [16] | [17] | [18]
